Common to all, as to test: log2 fold change, soluble protein after heating vs DMSO (PISA); higher = thermal stabilisation; K562 lysate, 10 uM; active = over 0.2 and 3.5 SD of the protein, either way, in both replicates (recomputed)
Compound in experiment [1]: C1=CC2=NC=CN=C2C=C1/C=C/3\C(=O)NC(=O)S3
Put shortly:
(§1)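 Thermal stability, expressed as log-two fold change relative to solvent controls, is given from duplicates. Crude K562 extract in PBS pH 7.4 with 1 mM MgCl2, at 1 mg/mL protein, was treated with 10 μM compound for 30 min and heated in aliquots for 3 min across 48°C-58°C. After pooling, adjustment to 0.5% NP-40 at 4°C and centrifugation at 21,000xg for 90 min, supernatant protein was measured by TMTpro 16plex LC-MS/MS with channel sums equalised.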

Compound in experiment [2]: C1=CC=C(C=C1)C2=NC(=C(N2)C3=CC=NC=C3)C4=CC(=C(C=C4)Cl)O
Put shortly:
as §1

Compound in experiment [3]: C1CCN(C1)C(=O)NC2=CC=CC(=C2)NC3=NC=C(C(=N3)NCCC4=CN=CN4)Br
The method, boiled down: as §1

Compound in experiment [4]: C1CN(CCC1(CC2=CC=C(C=C2)Cl)N)C3=NC=NC4=C3C=CN4
Put shortly:
as §1

Compound in a further experiment: C1COCCN1CCN2C3=CC=CC=C3N=C2NC(=O)C4=CC(=CC=C4)[N+](=O)[O-] [IRAK-1-4 Inhibitor I]
The method, boiled down:
as §1

Compound in the next experiment: C=CC(=O)N1CCC[C@@H](n2nc(-c3ccc(Oc4ccccc4)cc3)c3c(N)ncnc32)C1 [ibrutinib]
The method, boiled down:
as §1

Compound in experiment [5]: CC(=O)c1cnc2ccc(-c3cc(Cl)c(O)c(Cl)c3)nc2c1N[C@H]1CC[C@H](CN(C)C)CC1
Put shortly: as §1

Compound in another experiment: CC(C)(C)Cn1c(N)nc2ccc(-c3[nH]c(C(C)(C)C)nc3-c3ccc(F)cc3)nc21 [ralimetinib]
Put shortly:
as §1

Compound in experiment [6]: CC(C)(O)CC(=O)NCCn1ccc2ncnc(Nc3ccc(Oc4cccc(C(F)(F)F)c4)c(Cl)c3)c21
The method, boiled down: as §1

Compound in experiment [7]: CC1=C(C(CC(=O)N1)C2=CC=C(C=C2)C(F)(F)F)C(=O)NC3=C(C=C4C(=C3)C=NN4)F
Put shortly:
as §1

Compound in experiment [8]: CC1=C(C=C(C=C1)NC(=O)C2=CC(=CC=C2)N(C)C)NC(=O)C3=CC=C(C=C3)O
Put shortly: as §1

Compound in experiment [9]: CC1=CC=C(C=C1)SC2=C3C=C(SC3=CN=C2)C(=O)N
Put shortly:
as §1

Compound in experiment [10]: C/C(=N\NC(=O)C1=CC(=CC=C1)S(=O)(=O)N2CCOCC2)/C3=C(C=CC(=C3)Cl)O
The method, boiled down:
as §1

Compound in experiment [11]: C1=CC2=C(C=CC(=C2)/C=C\3/C(=O)NC(=NCC4=CC=CS4)S3)N=C1
The method, boiled down:
as §1

Compound in experiment [12]: C1=CC=C2C(=C1)C3=NNC4=CC=CC(=C43)C2=O
The method, boiled down:
as §1

Compound in experiment [13]: CC1=C(C2=C(C=C1)C(=O)C3=CC=CC=C3N2CCCN)C
Put shortly: as §1

Compound in experiment [14]: CC1=C(C=C(C=C1)NC(=O)C2=CC(=CC=C2)C(C)(C)C#N)NC3=CC4=C(C=C3)N=CN(C4=O)C
Put shortly: as §1

Compound in the next experiment: C#Cc1cccc(Nc2ncnc3cc(OCCOC)c(OCCOC)cc23)c1 [erlotinib]
The method, boiled down:
as §1

Compound in experiment [15]: C1=CC(=CC=C1C2=NC3=C(N2)C=C(C=C3)C(=O)N)OC4=CC=C(C=C4)Cl
The method, boiled down: as §1

Compound in experiment [16]: CC(C)C1=C2N=C(C=C(N2N=C1)NCC3=CC=CC=C3)NCCCCCCN
Put shortly:
as §1

Among the data in the supplement of paper PMC10849652 are log2 fold change values, retold here.

The full data set covers some 8,800 targets. This sample favours those with a hit. About 0.5% of all pairs of compound and target were hits. A number with no mark means an inactive call.

UniProt Q9BSG0, sequence (Q9BSG0 whole entry, looked up): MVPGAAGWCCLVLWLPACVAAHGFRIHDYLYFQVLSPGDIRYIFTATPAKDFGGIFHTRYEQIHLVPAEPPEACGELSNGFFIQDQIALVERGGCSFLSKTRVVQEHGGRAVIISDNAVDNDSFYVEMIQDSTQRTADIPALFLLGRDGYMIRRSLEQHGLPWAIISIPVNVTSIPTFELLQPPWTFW
UniProt O14668, sequence (O14668 whole entry, looked up): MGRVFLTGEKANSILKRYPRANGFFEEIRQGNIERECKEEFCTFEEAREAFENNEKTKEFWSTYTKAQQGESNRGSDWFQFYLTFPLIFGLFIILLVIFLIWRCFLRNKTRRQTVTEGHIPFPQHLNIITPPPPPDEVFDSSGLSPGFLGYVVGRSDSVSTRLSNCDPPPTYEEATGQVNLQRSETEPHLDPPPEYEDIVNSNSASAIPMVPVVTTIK
UniProt Q16378, sequence (Q16378 whole entry, looked up): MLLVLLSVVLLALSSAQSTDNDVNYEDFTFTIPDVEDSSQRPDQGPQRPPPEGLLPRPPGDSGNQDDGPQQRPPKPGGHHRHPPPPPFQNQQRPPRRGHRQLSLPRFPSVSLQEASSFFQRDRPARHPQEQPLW
UniProt O00329, sequence (O00329 whole entry, looked up): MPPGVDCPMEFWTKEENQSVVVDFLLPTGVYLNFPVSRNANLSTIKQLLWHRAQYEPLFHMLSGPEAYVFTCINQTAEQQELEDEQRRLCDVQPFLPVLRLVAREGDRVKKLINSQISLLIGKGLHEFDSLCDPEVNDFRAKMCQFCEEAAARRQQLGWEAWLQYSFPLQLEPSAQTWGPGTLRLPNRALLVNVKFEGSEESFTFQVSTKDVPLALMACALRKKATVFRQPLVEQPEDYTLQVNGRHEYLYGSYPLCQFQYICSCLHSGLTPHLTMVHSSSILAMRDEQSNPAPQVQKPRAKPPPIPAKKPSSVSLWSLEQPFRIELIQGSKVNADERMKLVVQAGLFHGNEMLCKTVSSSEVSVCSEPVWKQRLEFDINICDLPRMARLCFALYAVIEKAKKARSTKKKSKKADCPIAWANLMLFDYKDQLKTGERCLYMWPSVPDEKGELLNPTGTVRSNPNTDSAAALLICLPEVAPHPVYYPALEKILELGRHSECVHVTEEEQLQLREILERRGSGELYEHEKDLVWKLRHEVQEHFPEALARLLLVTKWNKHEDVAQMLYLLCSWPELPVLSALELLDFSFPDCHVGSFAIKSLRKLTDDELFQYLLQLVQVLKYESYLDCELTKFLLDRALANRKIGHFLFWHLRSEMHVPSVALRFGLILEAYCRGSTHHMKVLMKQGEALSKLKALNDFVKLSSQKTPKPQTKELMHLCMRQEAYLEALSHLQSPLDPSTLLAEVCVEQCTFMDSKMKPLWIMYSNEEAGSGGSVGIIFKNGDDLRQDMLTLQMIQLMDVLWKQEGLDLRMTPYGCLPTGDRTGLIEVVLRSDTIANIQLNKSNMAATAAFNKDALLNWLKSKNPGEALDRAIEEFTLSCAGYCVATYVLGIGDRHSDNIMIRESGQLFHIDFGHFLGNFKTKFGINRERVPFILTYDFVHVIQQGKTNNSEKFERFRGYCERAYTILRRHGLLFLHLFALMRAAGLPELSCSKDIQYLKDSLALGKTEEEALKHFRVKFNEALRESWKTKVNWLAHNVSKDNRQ
UniProt P78364, sequence (P78364 whole entry, looked up): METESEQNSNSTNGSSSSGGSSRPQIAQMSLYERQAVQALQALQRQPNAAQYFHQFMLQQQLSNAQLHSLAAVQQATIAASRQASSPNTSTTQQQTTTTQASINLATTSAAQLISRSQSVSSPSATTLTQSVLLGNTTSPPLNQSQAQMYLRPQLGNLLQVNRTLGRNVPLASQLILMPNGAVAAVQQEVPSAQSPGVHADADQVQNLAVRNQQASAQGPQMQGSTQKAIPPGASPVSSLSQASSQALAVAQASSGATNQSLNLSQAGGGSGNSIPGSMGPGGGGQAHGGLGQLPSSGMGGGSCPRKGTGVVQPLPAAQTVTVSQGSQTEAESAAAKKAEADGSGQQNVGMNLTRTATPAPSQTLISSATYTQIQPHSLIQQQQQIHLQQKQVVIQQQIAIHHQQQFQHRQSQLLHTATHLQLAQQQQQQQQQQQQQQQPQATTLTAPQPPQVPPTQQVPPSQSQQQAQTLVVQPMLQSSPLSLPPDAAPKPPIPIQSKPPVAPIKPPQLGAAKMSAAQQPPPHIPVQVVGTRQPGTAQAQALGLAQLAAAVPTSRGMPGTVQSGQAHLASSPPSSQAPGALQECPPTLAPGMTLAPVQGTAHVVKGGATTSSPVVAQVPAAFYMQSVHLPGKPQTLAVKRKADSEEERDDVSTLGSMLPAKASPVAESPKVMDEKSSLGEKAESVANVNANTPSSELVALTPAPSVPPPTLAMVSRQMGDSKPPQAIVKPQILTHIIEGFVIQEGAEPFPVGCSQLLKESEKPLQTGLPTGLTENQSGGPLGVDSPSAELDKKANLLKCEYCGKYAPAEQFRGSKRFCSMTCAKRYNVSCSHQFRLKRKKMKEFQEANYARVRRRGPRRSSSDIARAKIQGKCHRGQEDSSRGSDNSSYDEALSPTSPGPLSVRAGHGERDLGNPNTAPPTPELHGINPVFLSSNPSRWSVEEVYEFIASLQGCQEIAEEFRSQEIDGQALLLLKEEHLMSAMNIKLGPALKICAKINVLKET
UniProt Q16816, sequence (Q16816 whole entry, looked up): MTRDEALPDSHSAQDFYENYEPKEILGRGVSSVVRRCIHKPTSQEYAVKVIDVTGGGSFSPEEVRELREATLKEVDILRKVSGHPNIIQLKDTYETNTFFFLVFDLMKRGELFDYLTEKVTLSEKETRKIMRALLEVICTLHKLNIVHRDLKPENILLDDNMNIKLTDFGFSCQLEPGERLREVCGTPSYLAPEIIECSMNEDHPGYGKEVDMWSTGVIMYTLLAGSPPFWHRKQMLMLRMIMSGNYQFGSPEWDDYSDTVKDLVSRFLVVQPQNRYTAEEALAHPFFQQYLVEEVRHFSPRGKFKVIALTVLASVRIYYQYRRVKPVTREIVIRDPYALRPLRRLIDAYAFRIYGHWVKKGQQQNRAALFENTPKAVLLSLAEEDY
UniProt Q13362, sequence (Q13362 whole entry, looked up): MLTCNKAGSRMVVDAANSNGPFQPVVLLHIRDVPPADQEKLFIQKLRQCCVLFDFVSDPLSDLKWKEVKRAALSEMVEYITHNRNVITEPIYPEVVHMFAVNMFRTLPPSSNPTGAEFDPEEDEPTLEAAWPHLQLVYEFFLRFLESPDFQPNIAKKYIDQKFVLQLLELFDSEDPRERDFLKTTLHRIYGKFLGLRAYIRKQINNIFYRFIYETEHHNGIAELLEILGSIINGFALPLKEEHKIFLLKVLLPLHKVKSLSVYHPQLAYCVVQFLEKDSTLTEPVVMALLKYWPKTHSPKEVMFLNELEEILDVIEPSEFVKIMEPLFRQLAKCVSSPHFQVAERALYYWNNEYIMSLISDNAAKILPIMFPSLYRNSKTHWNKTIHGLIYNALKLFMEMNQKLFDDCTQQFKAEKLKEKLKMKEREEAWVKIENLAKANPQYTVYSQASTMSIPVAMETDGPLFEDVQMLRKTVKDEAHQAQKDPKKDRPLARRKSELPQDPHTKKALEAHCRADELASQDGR
UniProt P28328, sequence (P28328 whole entry, looked up): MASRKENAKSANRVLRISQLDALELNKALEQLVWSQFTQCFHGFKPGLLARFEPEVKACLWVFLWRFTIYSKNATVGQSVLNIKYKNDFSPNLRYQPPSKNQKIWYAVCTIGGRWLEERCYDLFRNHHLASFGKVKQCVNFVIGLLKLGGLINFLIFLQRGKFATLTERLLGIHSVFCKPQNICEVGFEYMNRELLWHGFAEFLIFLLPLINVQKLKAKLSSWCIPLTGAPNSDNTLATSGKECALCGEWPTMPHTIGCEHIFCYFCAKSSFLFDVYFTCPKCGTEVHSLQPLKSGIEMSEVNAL

Take PFN1 (UniProt I3L3D5): the log2 fold change in experiment [1] is 0.054; in experiment [2] it was 0.045; in experiment [3], 0.009; in experiment [4], 0.03; with IRAK-1-4 Inhibitor I, 0.005; with ibrutinib, -0.045. Further, the log2 fold change in experiment [5] was -0.053; with ralimetinib, 0.045; in experiment [6] it was -0.033; in [7], -0.013; in experiment [8], 0; in [9], 0.031.
PHC1 (UniProt P78364): the log2 fold change was 0.032 in [10]; -0.004 in experiment [11]; -0.075 in experiment [1]; -0.051 in [12]; 0.021 in experiment [3]; -0.01 in experiment [4]. Also, the log2 fold change was 0.027 in the experiment with ibrutinib, 0.044 in [7], -0.117 in [13] and 0.443 (active) in [14].
Take PIK3CD (UniProt O00329): the log2 fold change was -0.014 with erlotinib; -0.162 in [10]; -0.095 in experiment [15]; 0.034 in experiment [11]; 0.091 in [1]; -0.031 in experiment [2]. Besides, the log2 fold change in [12] is 0.098; with IRAK-1-4 Inhibitor I, 0.109; in the experiment with ibrutinib, -0.14; in [5] it was 0.222; with ralimetinib it was -0.017; in experiment [6] it was -0.123. Moreover, the log2 fold change in [16] was -0.12; in [7], 0.021; in experiment [13], -0.032; in experiment [14], 0.04; in experiment [8], 0.098; in experiment [9], -0.056.
For PRR4 (UniProt Q16378), the log2 fold change is -0.097 with erlotinib; 1.59 in [10]; -0.193 in experiment [15]; -0.167 in experiment [11]; -0.11 in experiment [2]; -0.484 in [12]. The log2 fold change is -0.127 in experiment [3]; 1.09 in experiment [4]; -0.048 in the experiment with IRAK-1-4 Inhibitor I; -0.009 in experiment [5]; -0.188 with ralimetinib; 0.305 in experiment [6]. Also, the log2 fold change in experiment [16] is 1.86; in experiment [7], 1.73; in experiment [8], 0.1; in [9], -0.23.
On to PPP2CA (UniProt E7ESG8), for which the log2 fold change in [7] was 0.239.
Consider PDE4DIP (UniProt E9PS60), for which the log2 fold change with erlotinib was 0.026; in experiment [10], -0.056; in experiment [15], -0.13; in experiment [11], 0.044; in experiment [12], 0.039; in [3], 0.114. The log2 fold change in experiment [4] was 0.063; in experiment [16], 0.037; in experiment [7], -0.113; in experiment [13], 0.076; in experiment [14] it was 0.234.
PHKG1 isoform 2 (UniProt Q16816): the log2 fold change was 0.003 with erlotinib; -0.127 in experiment [10]; 0.187 in experiment [15]; 0.061 in [11]; 0.029 in [2]; 0.399 in experiment [12]. For the same target, the log2 fold change in experiment [3] was 0.157; in experiment [4], 0.014; with IRAK-1-4 Inhibitor I, -0.102; in experiment [5], 0.595; with ralimetinib, 0.02; in experiment [6], -0.016. Further, the log2 fold change is -0.003 in experiment [16]; -0.117 in experiment [7]; -0.196 in experiment [13]; 0.017 in experiment [14]; -0.02 in [8]; -0.086 in experiment [9].
On to PRRG1 (UniProt O14668), for which the log2 fold change in experiment [2] was -0.006; in the experiment with IRAK-1-4 Inhibitor I, 0.06; in the experiment with ralimetinib, 0.081; in experiment [6] it was 0.072; in [8], -0.033.
For PRADC1 (UniProt Q9BSG0), the log2 fold change is -0.016 in the experiment with erlotinib; 0.027 in experiment [15]; 0.018 in [1]; 0 in experiment [2]; 0.017 in the experiment with IRAK-1-4 Inhibitor I; 0.026 with ibrutinib. Besides, the log2 fold change in experiment [5] was -0.395; in the experiment with ralimetinib, -0.023; in experiment [6] it was 0.041; in experiment [16], -0.125; in [7] it was 0.026; in experiment [13], -0.009. The log2 fold change in experiment [14] is 0.072; in [8], 0.008; in [9], -0.023.
Take PPP2R5C isoform 2 (UniProt Q13362): the log2 fold change with erlotinib was 0.003; in experiment [10] it was 0.044; in experiment [15], 0.024; in experiment [11] it was -0.046; in experiment [1], 0.186; in experiment [2], 0.024. Also, the log2 fold change in experiment [12] was 0.013; with IRAK-1-4 Inhibitor I it was 0.052; in the experiment with ibrutinib it was -0.145; with ralimetinib, -0.016; in [6], -0.02; in [16], 0.02. The log2 fold change in experiment [7] was -0.012; in experiment [13], 0; in experiment [14] it was -0.155; in experiment [8], 0.08.
Take PEX2 (UniProt P28328): the log2 fold change with erlotinib is 0.106; in [10], -0.731 (active); in experiment [15] it was 0.068; in [11] it was 0.048; in experiment [1] it was -0.128; in experiment [2], 0.082. The log2 fold change in experiment [12] was -0.119; with IRAK-1-4 Inhibitor I it was -0.04; in the experiment with ibrutinib it was 0.017; in experiment [5], -0.114; in the experiment with ralimetinib, 0.021; in experiment [6], -0.098. Further, the log2 fold change in experiment [16] is 0.023; in [7], 0.14; in experiment [13], -0.07; in experiment [14] it was -0.002; in experiment [8] it was 0.065; in [9], 0.035.
